The campaign covered roughly 320,000 compounds. About 1,400 (0.44%) were called active.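 The calls were made as follows: active = percent inhibition above a per-plate cutoff, the plate mean of test compounds plus 3 SD (cut at about 30% in these data); inactive = the rest.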 For the sample, actives were picked, then their nearest neighbours and some compounds at random.
target: Female germline-specific tumor suppressor gld-1 (Caenorhabditis elegans) (UniProt Q17339); assay: small molecules blocking C. elegans GLD-1 RNA recognition – biochemical, fluorescence polarization, primary screen (AID 2280); details: purified GLD-1 + fluorescein TGE RNA, at 5.96 µM, stronger effect = higher value;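 also: 0% = DMSO wells with GLD-1 and probe and 100% = wells lacking GLD-1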
Sequence (Q17339 whole entry, looked up): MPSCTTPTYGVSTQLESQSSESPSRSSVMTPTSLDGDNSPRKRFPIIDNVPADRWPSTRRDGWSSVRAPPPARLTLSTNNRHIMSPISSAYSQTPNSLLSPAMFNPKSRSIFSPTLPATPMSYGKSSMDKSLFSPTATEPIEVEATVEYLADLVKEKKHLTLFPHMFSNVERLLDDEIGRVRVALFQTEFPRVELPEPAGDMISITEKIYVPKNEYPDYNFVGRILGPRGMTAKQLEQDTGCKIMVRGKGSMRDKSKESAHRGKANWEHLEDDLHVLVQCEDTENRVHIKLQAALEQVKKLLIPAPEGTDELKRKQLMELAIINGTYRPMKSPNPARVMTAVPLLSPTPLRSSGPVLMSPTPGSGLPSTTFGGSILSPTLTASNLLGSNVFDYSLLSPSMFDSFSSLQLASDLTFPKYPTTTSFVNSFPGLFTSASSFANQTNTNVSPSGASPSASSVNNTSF

| Compound | inhibition |
| --- | --- |
| Cn1cnnc1SCc1nnc(-c2ccccc2Br)o1 | -10.8% (inactive) |
| COCCNC(=O)Nc1ccc2nc(-c3ccco3)c(-c3ccco3)nc2c1 | 69.3% (active) |
| CCOc1ccc(NC(=O)c2cccc3c2C(=O)N(CC2CCCO2)C3)cc1 (centres undefined) | 2.1% (inactive) |
| COc1ccc(C(=O)NCCNc2ccc([N+](=O)[O-])cn2)cc1 | 9.44% (inactive) |
| O=C(Nc1ccccc1C(=O)O)c1ccc(N2C(=O)C3CC=CCC3C2=O)cc1 (centres undefined) | 3.32% (inactive) |
| COC1=C(N2CCOCC2)C(=O)c2ccccc2C1=O | 5.26% (inactive) |
| O=C(O)c1cc(Cl)c(Cl)cc1C(=O)Nc1cccc2ncccc12 | 7.15% (inactive) |
| CS(=O)(=O)N1CCN(C(=O)CSc2ccccc2)CC1 | 2.68% (inactive) |
| COc1ccc(Cl)cc1NC(=O)C(C)N1CCc2ccccc21 (centres undefined) | -0.08% (inactive) |
| CC1OC2C(OC1C)N(S(C)(=O)=O)CCN2S(C)(=O)=O (centres undefined) | 3.56% (inactive) |
| Cc1ccc(C)c(S(=O)(=O)N2CCN(C(=O)Nc3ccccc3)CC2)c1 | 34.2% (active) |
| CCOc1ccc(C2=CC(c3ccccc3)n3ncnc3N2)cc1 (centres undefined) | 11.7% (inactive) |
| Cc1ccc(NC(=O)C(C)c2cccc(C(=O)c3ccccc3)c2)cc1 (centres undefined) | 2.46% (inactive) |
| COc1ccc(-c2nc(CS(=O)CC(=O)NCc3ccccc3)c(C)o2)cc1OC (centres undefined) | -5.15% (inactive) |
| CC1CCCC(NC(=O)c2cccc(N3CCCC3=O)c2)C1C (centres undefined) | 2.8% (inactive) |
| Cc1ccc(C(=O)NC(=S)Nc2ccccc2C)cc1 | -1.38% (inactive) |
| CN1CCN(c2ccccc2NC(=O)COc2ccc(C3CCCCC3)cc2)CC1 | 2.44% (inactive) |
| CC(C)N(C)C(=O)CCc1nnc(CCc2c[nH]c3ccccc23)o1 | 7.03% (inactive) |
| CN(C)/C=C(/C(=O)c1ccc(F)cc1)S(=O)(=O)c1ccc(F)cc1 | 3.44% (inactive) |
| Cc1nn(C(=O)c2ccoc2C)c(N)c1-c1ccccc1 | 126% (active) |
| C[C@H]1CN([C@@H](C)CO)C(=O)Cc2cc(NS(C)(=O)=O)ccc2O[C@@H]1CN(C)CC1CC1 | 0.15% (inactive) |
| O=C(c1cnccn1)N1CCN(S(=O)(=O)c2cccc(Cl)c2)CC1 | 3.23% (inactive) |
| CC1=C(C(=O)OCc2ccccc2)C(c2ccco2)n2ncnc2N1 (centres undefined) | 0.86% (inactive) |

| Compound | inhibition |
| --- | --- |
| COc1cc(OC)cc(-c2c(C#Cc3ccsc3)c3cc(-c4ccc(OC)cc4F)ccc3n2C)c1 | -36.1% (inactive) |
| O=C(O)c1ccc2c3c(cccc13)C(=O)N(OS(=O)(=O)c1ccccc1)C2=O | 13.8% (inactive) |
| Cc1ccc(/C=N/NC(=O)CSc2nc3ccccc3o2)cc1 | 13.4% (inactive) |
| COc1ccccc1N1CC(C(=O)NCCN2C(=O)S/C(=C\c3cccnc3)C2=O)CC1=O (centres undefined) | 4.79% (inactive) |
| Cc1cccc(N=C2NC(=O)CS2)c1C | 5.66% (inactive) |
| Cc1csc(/N=C/N(C)C)c1C#N | 7.85% (inactive) |
| Cc1ccccc1Nc1nc(N)nc(CSc2ccccc2)n1 | 6.58% (inactive) |
| CC1CCCCC1NC(=O)Cn1c(=O)cnc2ccccc21 (centres undefined) | -4.13% (inactive) |
| C=C1CCN([C@@H](Cc2ccccc2)C(=O)N2CCOCC2)S(=O)(=O)c2ccccc21 | 39.9% (active) |
| N/C(=N\OC(=O)CCn1cccc(C(F)(F)F)c1=O)c1ccc(OC(F)(F)F)cc1 | -1.66% (inactive) |
| CCC(C)[C@@H](C(=O)N1CCNCC1)n1cc(CCCCN)nn1 (some centres undefined) | 3.86% (inactive) |
| O=c1cc(CO)oc(C(Nc2cccc([N+](=O)[O-])c2)c2ccccn2)c1O (centres undefined) | 25.3% (inactive) |
| O=C(COC(=O)c1ccccc1C(=O)N1CCN(c2ccccc2)CC1)NCc1ccccc1 | 55.9% (active) |
| O=C(OCC1O[C@@H](OC(=O)c2cc(O)c(O)c(O)c2)[C@@H](OC(=O)c2cc(O)c(O)c(O)c2)[C@@H](OC(=O)c2cc(O)c(O)c(O)c2)[C@@H]1OC(=O)c1cc(O)c(O)c(O)c1)c1cc(O)c(O)c(O)c1 (some centres undefined) | 34.6% (active) |
| COc1cccc(NC(=S)N(CCc2c(C)[nH]c3ccccc23)Cc2ccco2)c1 | 2.83% (inactive) |
| CC1CCCCC1NC(=O)COC(=O)Cc1ccc(Cl)cc1 (centres undefined) | 0.1% (inactive) |
| COc1cc(C(=O)NCc2ccc3c(c2)cc(C)n3C)cc(OC)c1OC | 34.8% (active) |
| Cc1oc2c(c1C(=O)N1CCOCC1)C(=O)c1ccccc1C2=O | -4.37% (inactive) |
| Cc1ccc(Cn2nnc3c(=O)[nH]c(C4CCN(S(=O)(=O)/C=C/c5ccccc5)CC4)nc32)cc1 | 1.59% (inactive) |
| COc1cc2c(cc1NC(=O)COC(=O)/C=C/c1ccccc1)oc1ccccc12 | 1.91% (inactive) |
| COc1cccc(NC(=O)CN(C)CC(=O)c2c(N)n(Cc3ccccc3)c(=O)n(C)c2=O)c1 | 3.38% (inactive) |
| COc1ccccc1C(=O)N(C1=NC(C)CS1)c1ccc(Cl)cc1 (centres undefined) | 5.47% (inactive) |
| CCCC(C(=O)n1nc(C)cc1C)C(NS(=O)(=O)c1ccc(C)cc1)c1ccccc1 (centres undefined) | 2.32% (inactive) |

| Compound | inhibition |
| --- | --- |
| CC(C(=O)NCC1CCCCC1)N(C)Cc1cccc(Cl)c1 (centres undefined) | 4.56% (inactive) |
| O=C(COC(=O)c1ccncc1)Nc1ccc2c(c1)OCO2 | -0.85% (inactive) |
| CCN(c1ccc2c(c1)OCO2)S(=O)(=O)c1cc(Br)cc2c1N(C(=O)C1CC1)CC2 | 2.82% (inactive) |
| COc1cc(C(=O)N2C(=O)c3cccc(N)c3C2=O)cc(OC)c1OC | 10.9% (inactive) |
| CNC(=S)NNC(=O)c1oc2nc(-c3ccccc3)cc(-c3ccco3)c2c1N | 38.9% (active) |
| CCOc1ccc2nc(N3CCCN(C(=O)Nc4ccccc4C)CC3)c(C#N)cc2c1 | 42% (active) |
| COc1ccccc1CNC(=O)c1ccc(Cl)c(S(=O)(=O)N2CCCC2)c1 | 0.54% (inactive) |
| O=C(OCCOCn1cc(Br)c(=O)[nH]c1=O)c1ccccc1 | 5.67% (inactive) |
| Cc1nn(Cc2ccccc2)c(C)c1CNC(=O)c1ccc(F)c(S(=O)(=O)N2CCOCC2)c1 | 103% (active) |
| N#C/C(=C(\O)CCl)c1nnc2n1CCCCC2 | -10.3% (inactive) |
| O=C1c2ccccc2C(=O)c2c1cccc2N1CCN(CCO)CC1 | 48.6% (active) |
| O=C(COC(=O)C1CC2CCCC(C1)C2=O)NC(=O)c1ccccc1 (centres undefined) | 0.04% (inactive) |
| CSc1c(SCc2ccccc2)cnn(Cc2ccccc2)c1=O | 140% (active) |
| CCOC(=O)Cc1csc(SCC(=O)NC(C)C23CC4CC(CC(C4)C2)C3)n1 (centres undefined) | -5.16% (inactive) |
| Cn1nc(-c2ccccc2)c(CSc2cccc(Cl)c2)c1Cl | 3.82% (inactive) |
| COc1ccccc1-n1c(SCC(=O)Nc2cccc(C(=O)O)c2)nnc1-c1ccccc1O | 6.18% (inactive) |
| Cc1cccc(N2C(=O)SC(SC(=Nc3ccccc3)Nc3ccccc3)C2=O)c1 (centres undefined) | 10.3% (inactive) |
| O=C(CCN1CCc2ccccc2C(O)(c2ccccc2)C1)c1ccc2c(c1)OCCO2 (centres undefined) | 8.71% (inactive) |
| CC1CCN(c2c(NCc3ccc(C(=O)NCc4ccccc4)cc3)c(=O)c2=O)CC1 | -1.64% (inactive) |
| Cc1ccc(S(=O)(=O)Nc2nc(CN3CCOCC3)nc3sc(C)c(C)c23)cc1 | -15.1% (inactive) |
| O=C(COC(=O)Cn1cnc2ccccc21)Nc1cccc2c1C(=O)c1ccccc1C2=O | 78.6% (active) |
| COc1ncnc2c1N=C1CC(C)(C)CC(N)=C1S2 | 112% (active) |
| CC1(C)Cc2c(C#N)c(SCc3nc4ccccc4[nH]3)nc(N3CCOCC3)c2CO1 | -7.37% (inactive) |

| Compound | inhibition |
| --- | --- |
| O=S(=O)([N-]c1nc2ccccc2nc1-[n+]1ccc(Cc2ccccc2)cc1)c1ccc(Br)s1 | 94.1% (active) |
| COc1cc(S(=O)(=O)N2CCN(C(=O)C3CC3)CC2)ccc1NC(C)=O | 3.97% (inactive) |
| CCOC(=O)c1cc2n(c1N)-c1ccccc1C2=O | 117% (active) |
| CCC(=O)Nc1ccc(S(=O)(=O)Nc2c(NC)c3ccccc3oc2=O)cc1 | 0.71% (inactive) |
| CN1C(=O)c2cccc3c(N)ccc(c23)C1=O | 198% (active) |
| O=S(=O)(c1ccc(Cl)s1)N1CCC2(CC1)OCCO2 | -2.17% (inactive) |
| COc1ccc(NC(=O)C(C)SCc2ccccc2)cc1 (centres undefined) | 4.3% (inactive) |
| NS(=O)(=O)c1ccc(NC(=O)COC(=O)c2c3c(nc4ccccc24)/C(=C\c2ccc4c(c2)OCO4)CCC3)cc1 | 105% (active) |
| COC(=O)CCCC1=CC2=C(c3ccccc3)C(=O)C(C)(OC(=O)C3CCCC3)C(=O)C2=CN1c1ccc(OC)cc1 (centres undefined) | 7.24% (inactive) |
| CCCN(CC(=O)Nc1ccccc1OC)C(=O)CCC(=O)c1ccc(F)cc1 | 54.8% (active) |
| CCOC(=O)C1CCN(C(=O)CC2C(=O)N(Cc3ccccc3)C(C)c3nc4ccccc4n32)CC1 (centres undefined) | 3.57% (inactive) |
| COc1cccc(NC(=O)C(=O)c2cn(CC(=O)N3CCOCC3)c3ccccc23)c1 | 9.65% (inactive) |
| CCCCN(C(=O)CSCC(=O)Nc1ccc(OC)cc1)c1c(N)n(CCC)c(=O)[nH]c1=O | 4.96% (inactive) |
| COC(=O)c1ccc(SCc2ccccc2)nc1 | -5.64% (inactive) |
| N#C/C(=C/c1cccc([N+](=O)[O-])c1)c1nnc2n1CCCCC2 | -1.89% (inactive) |
| COc1ccc(OCCCC(=O)Nc2cccc(S(=O)(=O)N3CCCCCC3)c2)cc1 | 6.95% (inactive) |
| COc1cccc(NC(=O)NCCN2CCCCC2)c1 | 11.7% (inactive) |
| COc1ccccc1C(=O)NCCC(=O)NCC(c1ccco1)N1CCCCC1 (centres undefined) | 3.67% (inactive) |
| COCCn1c(SCC(=O)N2CCCCCC2)nc2c(c1=O)SCC2 | -2.72% (inactive) |
| CCOC(=O)c1nc(Nc2ccc(C(=O)OC)cc2)c2ccccc2n1 | -1.24% (inactive) |

Source: PubChem BioAssay AID2280 (The Scripps Research Institute Molecular Screening Center, 2010)
